PERK inh – block of dimerizer-induced PERK translation repression, primary screen, PERK inhibitor project, CHO PERK-DD cells, SEAP luminescence, HTS; CHO PERK-DD fusion, SEAP luminescence translation reporter; Eukaryotic translation initiation factor 2-alpha kinase 3 (Homo sapiens), Q9NZJ5; inhibition, % at 5.6 µM; actives 0.17% (n = 220,000); AID 1416, 2008;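 active means inhibition above the mean inhibition of all tested compounds plus 3 SD, set separately per screening campaign, cut at about 2.9% in these data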;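 further: PERK kinase domain activated by AP20187 dimerizer at 100 nM; 0% = DMSO with dimerizer and 100% = rapamycin at 8.4 µM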
eIF4E 4G PPI – eIF4E–eIF4G protein interaction inhibitors, primary screen, biochemical, uHTS, TR-FRET, eIF4GI fragment; actives 0.37% (n = 220,000); TR-FRET eIF4E-eIF4GI(517-606) binding, 2 h; AID 782, 2007; inhibition, % at 21.7 µM; Eukaryotic translation initiation factor 4E (Mus musculus) + Eukaryotic translation …;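 active means inhibition above about 30%, limit read from the data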;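 further: 0% = full FRET control wells and 100% = background wells lacking eIF4GI fragment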
EP2 modulator – EP2 receptor modulators, cAMP readout, primary screen, cell-based, HTRF cAMP, PGE2 stimulation; Prostaglandin E2 receptor EP2 subtype (Homo sapiens), P43116; EP2-expressing cells, cAMP HTRF FRET, PGE2 co-stimulation; induction, % at 25 µM; actives 0.83% (n = 260,000);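 active means compounds whose cAMP rise, as percent of the full-agonist control response, exceeds 60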;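 further: rat C6 glioma line stably carrying human EP2 under a CMV promoter; the protocol text gives 20 µM as final concentration; 100% = response of wells given 1 µM PGE2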
EP2 antag – human EP2 receptor antagonists, primary screen, TR-FRET cAMP, C6 glioma cells; Prostaglandin E2 receptor EP2 subtype (Homo sapiens), P43116; C6 glioma cells expressing human EP2; cells stimulated with saturating PGE2; inhibition, % at 25 µM; actives 0.52% (n = 260,000);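 active means percent inhibition above 40 after rounding to a whole number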;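 further: rat C6 glioma host cells with rolipram phosphodiesterase inhibitor present; the protocol text gives 20 µM as final concentration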
An asterisk follows results filed as active; · = no result given; ! = repeats disagree; [ ] = another dose, or the depositor's remark. A selection: hits, their analogues and other compounds. The true share with any hit is near 1.8%.

SMILES | PERK inh | eIF4E 4G PPI | EP2 modulator | EP2 antag
COc1cc(O)c(C(=O)/C=C/c2ccc(OC)c(O)c2)c(OC)c1 | · | · | -3 | 57*
O=C(c1nc2ccc([N+](=O)[O-])cc2[nH]c1=O)[C@@H](O)c1ccc2c(c1)OCO2 | · | · | 17 | 50*
CCn1c(SCC(=O)Nc2ccccc2OC)nnc1C1CCCCC1 | · | · | -1 | 9
O=C(CSc1nnc(-c2ccc(Cl)cc2)o1)N1c2ccccc2CCc2ccccc21 | · | · | -11 | 8
Nc1ccn([C@@H]2O[C@H](CO)[C@@H](O)C2O)c(=O)n1 (some centres undefined) | 1 | 1 | · | 14
CNC[C@@H](O)c1ccc(O)c(O)c1 | · | · | 82* | 10
C/C=C(\C)C(=O)N1CC2(CC(c3cccc(NC(=O)CC(c4ccccc4)c4ccccc4)c3)=NO2)C[C@H]1C(N)=O (some centres undefined) | · | 88* | -12 | 11
C/C(=N\NC(=O)CSc1nc2nc(C)cc(C)n2n1)c1ccccc1 | -2 | 3 | 7 | 128*
COC(=O)C12CCC(C)(c3nc4ccccc4nc31)C2(C)C (centres undefined) | 0 | 0 | 17 | 6
Cc1nc2c(c(=O)[nH]1)CN(Cc1cccc(Oc3ccccc3)c1)CC2 | · | · | -41 | 8
Cc1c(-c2nc(-c3ccc(C(C)(C)C)cc3)no2)n(C)oc1=O | 0 | 3 | 72* | 7
C=CCn1c(Cc2ccccc2)n[nH]c1=S | 1 | 5 | 9 | 13
Cc1cnc(NC(=O)c2nn(C)cc2[N+](=O)[O-])s1 | 0 | -1 | -37 | 46*
Cc1[nH]c2ccccc2c1-c1cc(-c2cc(-c3c(C)[nH]c4ccccc34)on2)no1 | · | · | -23 | 47*
CCOc1cc(C(N)=O)cc(Br)c1OC | 4.9* | -5 | -5 | 4
N#CC1=C(N)SC(N)=C(C#N)C1c1ccc(C(F)(F)F)cc1 | 0 | 4 | 13 | 49*
COc1ccccc1CN(Cc1nc2ccccc2c(=O)[nH]1)S(=O)(=O)c1ccc(C)cc1 | -1 | -2 | 61* | 15
O=C(Nc1ccccc1)c1ccc2nc(-c3ccco3)c(-c3ccco3)nc2c1 | 0 | 0 | -15 | 9
COc1cc(NS(=O)(=O)c2ccc(NC(=S)NC(=O)c3sc4ccccc4c3Cl)cc2)ncn1 | 0 | -7 | -9 | 52*
OC1(c2ccc(F)cc2)CCN(Cc2ccccc2OCc2cccnc2)CC1 | · | · | -10 | 9
Cc1cc(C)c(S(=O)(=O)N(CCO)Cc2cc3cccc(C)c3[nH]c2=O)c(C)c1 | · | · | -21 | 6
Cc1cccc(-c2nnc3sc(-c4ccccc4)nn23)c1 | 3 | 6 | 55 | 6
CCOc1ccccc1NC(=O)CSc1nc(-c2ccccc2)nc2ccccc12 | · | · | 61* | 6
C/C=C\C(=O)Nc1cccc(C2=NOC3(C2)C[C@H](C(N)=O)N(C(=O)/C=C/CC)C3)c1 (some centres undefined) | · | -6 | -20 | 11
COc1ccc2c(c1)c(CC(=O)O)c(C)n2Cc1ccc(F)cc1 | · | · | 17 | 8
SMILES | PERK inh | eIF4E 4G PPI | EP2 modulator | EP2 antag
COc1ccc(-c2csc(NC(=O)CSc3nc(C)cs3)n2)cc1 | 3.6* | 1 | -23 | 20
CCOC(=O)c1c(NC(=S)Nc2ccccc2)sc2c1CCCCC2 | 1 | -4 | 19 | 52*
O=C(CCC1CCCC1)N1CCN(c2ccccc2F)CC1 | · | · | -44 | 9
O=C(O)c1ccccc1CSc1nnc2c(n1)[nH]c1ccccc12 | 3.1* | -1 | 61* | 15
C=CCn1c(=O)/c(=C2/Sc3ccc(OC)cc3N2C)s/c1=C1\C(=O)NN=C1C | · | · | 2 | 36
COC(=O)/C(C#N)=C/c1ccc(OC(=O)c2ccccn2)cc1 | 1 | 8 | 29 | 7
COc1ccc2[nH]c(=O)c(CN(Cc3cccs3)C(=O)Nc3ccccc3OC)cc2c1 | · | · | 3 | 13
CCCCn1c(-c2cccs2)nc2nc3ccccc3nc21 | 0 | 2 | 39 | 4
O=C(CSc1nnc(-c2ccccc2)n1C1CCCCC1)Nc1ccc(S(=O)(=O)Nc2ccccn2)cc1 | 0 | 53* | -8 | 10
O=C(Nc1nc2c(s1)CCc1ccccc1-2)c1cccs1 | 0 | 5 | -47 | 16
COc1ccc(C2(NCc3cn[nH]c3-c3cccs3)CC2)cc1 | · | · | -87 | 11
Nc1ncnc2c1nc(Br)n2[C@@H]1O[C@@H]2COP(=O)(O)O[C@H]2[C@H]1O | · | · | · | 4
Cc1occc1-c1nnc(SCC(=O)Nc2ccccc2Cl)n1C | · | · | -16 | 6
COc1cc(/C=C(/C#N)c2nc(-c3cc4ccccc4oc3=O)cs2)cc([N+](=O)[O-])c1O | 2 | 62* | -37 | 3
O=C(O)c1ccc(Cl)c2c1C1C=CCC1C(c1ccccn1)N2 (centres undefined) | 1 | 10 | 8 | 10
CCOc1ccc(-n2c(-c3ccco3)n[nH]c2=S)cc1 | 2 | 34*[fluorescence artefact?] | 4 | ·
CCOC(=O)c1c(C)[nH]c(C(=O)CN2CCN(CC)CC2)c1C | 0 | 54* | -1 | 12
O=C(O)c1cc([N+](=O)[O-])ccc1N1CCCCC1 | 1 | -2 | 22 | 6
COc1cc(O)cc2cc3c(c(O)c12)C(=O)CC(C)(O)O3 (centres undefined) | · | 71* | -5 | 14
Cc1cc(C)c(C#N)c(Oc2ccccc2)n1 | 0 | 5 | 24 | 13
CN(C)CCCN1C(=O)C(O)=C(C(=O)c2cc3ccccc3o2)C1c1ccccc1 (centres undefined) | 0 | 2 | 62* | ·
CN(Cc1cccs1)c1ncnc2sccc12 | 0 | 4 | -22 | 12
CC(=O)c1cccc(NC(=O)c2nc(-c3ccccc3)oc2C)c1 | 0 | 40* | 38 | 5
O=C(Nc1ccccc1Br)c1ccc2nccnc2c1 | · | · | 4 | 6
CN(C)CC/C=C1/c2ccccc2COc2ccccc21 | 0 | 3 | -1 | 6
OC[C@@H]1O[C@H](N2CCN([C@@H]3O[C@H](CO)[C@@H](O)[C@H](O)[C@H]3O)CC2)[C@@H](O)[C@H](O)[C@H]1O | · | · | 15 | 49*
CCC(=O)NNC(=O)CCC(=O)Nc1cccc(Cl)c1C | 3.0* | 5 | 18 | 3
COCC(=O)Oc1c(Sc2ccccc2[N+](=O)[O-])c(C)nn1C(C)(C)C | 0 | 41* | 49 | 6

Bioassay records as filed in PubChem.
